Screening data (PubChem BioAssay)
ELG1 DNA repair = qHTS screen for small molecules that inhibit ELG1-dependent DNA repair in human embryonic kidney (HEK293T) cells expressing luciferase-tagged ELG1 | HEK293T ELG1-luciferase reporter, luminescence, 16 h; DNA damage induced by 5-fluorouridine | Potency, µM (highest dose often 46.1 µM), most hits filed as inhibitors | hit rate 2.3% among 330,000; note: nearly all actives have a fitted effect of over 55% in size
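Overnight (16 hr) co-exposure of 2,000 cells/well to 5-fluorouridine and compound at 37 °C preceded detection. Luciferase was quantified via ONE-Glo luminescence; loss of signal denotes inhibition.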
FLuc counter = qHTS profiling assay for firefly luciferase inhibitor/activator using purifed enzyme and Km concentrations of substrates (counterscreen for miR-21 project) | Luciferin 4-monooxygenase (Photinus pyralis), P08659 | purified FLuc, Km substrates, luminescence inhibition | Potency, µM (titrated, usually from 57.5 µM), usual class: inhibitors | hit rate 6.9% among 360,000 | AID 588342, 2011; note: nearly all actives have a fitted effect of over 55% in size
Target sequence (P08659 whole entry, looked up): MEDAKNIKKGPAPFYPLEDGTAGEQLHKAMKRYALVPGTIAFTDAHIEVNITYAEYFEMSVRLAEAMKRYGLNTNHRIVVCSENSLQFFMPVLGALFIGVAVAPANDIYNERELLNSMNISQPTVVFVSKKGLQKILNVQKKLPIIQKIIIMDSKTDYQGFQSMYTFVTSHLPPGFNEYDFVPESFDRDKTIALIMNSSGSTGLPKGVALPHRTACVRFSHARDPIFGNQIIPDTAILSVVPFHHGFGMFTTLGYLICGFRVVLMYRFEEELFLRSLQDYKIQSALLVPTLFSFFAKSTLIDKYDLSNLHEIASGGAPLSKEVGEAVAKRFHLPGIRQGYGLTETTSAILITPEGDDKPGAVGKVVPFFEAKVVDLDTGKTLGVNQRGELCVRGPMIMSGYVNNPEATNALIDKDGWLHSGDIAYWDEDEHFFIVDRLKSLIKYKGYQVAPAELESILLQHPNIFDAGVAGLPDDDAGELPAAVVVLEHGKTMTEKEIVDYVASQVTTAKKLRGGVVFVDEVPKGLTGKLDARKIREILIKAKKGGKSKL
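Purified P. pyralis luciferase (10nM final) with 10uM D-luciferin and 10uM ATP (Km levels) in 50mM Tris acetate pH 7.5, 10mM Mg acetate, 0.01% Tween-20, 0.05% BSA; qHTS 6-point titration, ~60 µM downward; luminescence read.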
Rab9 prom act = qHTS Assay for Rab9 Promoter Activators; hit rate 2.8% among 320,000; Potency, µM (highest dose often 9.22 µM), most hits filed as activators; Huh7 Rab9 promoter-luciferase reporter, luminescence, 24 h; note: nearly all actives have a fitted effect of over 60% in size
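Cells were plated at 1500 per well in reduced-serum medium with 10% FBS and left 2 h. Compound in DMSO was then added for 24 h at 37 °C. Reporter signal was read by luminescence after 10 min with luciferase detection reagent.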
NPC1 prom act = qHTS Assay for NPC1 Promoter Activators; Huh7 NPC1 promoter luciferase reporter, 24 h; Potency, µM (series often up to 9.22 µM), usual class: activators; hit rate 2.4% among 320,000; AID 485313, 2010; note: nearly all actives have a fitted effect of over 60% in size
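Huh7 reporter cells (NPC1 promoter driving luciferase) are dosed with compound for 24 h at 37 °C, 5% CO2; luciferase detection reagent is then added and luminescence measured after 10 min at ambient temperature.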
SMN2 splice up = qHTS Assay for Enhancers of SMN2 Splice Variant Expression. HEK293 SMN2-luciferase splicing reporter, luminescence, 30-36 h. Potency, µM (titrated, usually from 46.1 µM), most hits filed as activators. hit rate 2.8% among 210,000; note: nearly all actives have a fitted effect of over 55% in size
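qHTS luciferase splicing reporter: luminescence rises when SMN2 exon 7 is included in transfected HEK293 cells. Compound exposure lasted 30-36 h at 37C, with 4.5 mM final sodium butyrate as control, followed by a ONE-Glo read.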
ELG1 genotoxic = qHTS screen for small molecules that induce genotoxicity in human embryonic kidney (HEK293T) cells expressing luciferase-tagged ELG1. HEK293T ELG1-luciferase reporter, luminescence, 16 h. Potency, µM (series often up to 46 µM), usual class: activators. AID 504466, 2011. hit rate 1.3% among 330,000; note: nearly all actives have a fitted effect of over 60% in size
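Genotoxicity was scored as increased ELG1-luciferase reporter signal, measured by ONE-Glo luminescence (30 min, room temperature). Compound or vehicle exposure of the HEK293T reporter cells lasted 16 hr at 37°C.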
A number is an active result; 0 = inactive; ? = inconclusive; - = no result given; [ ] = dose if it differs, or a comment. The list is not random: actives were taken first. Their share in the collection is about 9.2%. Calls come from the whole dose curve; as a rule, active = well fitted curve in the direction sought with a large enough effect; inconclusive = small, poorly fitted or top-dose-only effect, or another doubt; inactive = no such curve, though single readings can be large; an effect the other way counts as inactive or inconclusive.

SMILES	ELG1 DNA repair	FLuc counter	Rab9 prom act	NPC1 prom act	SMN2 splice up	ELG1 genotoxic
COc1cc(/C=N/NC(=O)c2cc(C34CC5CC(CC(C5)C3)C4)[nH]n2)ccc1O	0	13µM	0	0	0	?
Nc1cc(-c2ccc(Br)cc2)nn1Cc1ccccc1	?	17µM	0	0	-	0
COc1ccc(Oc2ncc3nc(-c4ccc(OC)cc4)c(=O)n(Cc4cccs4)c3n2)cc1	-	-	-	-	0	-
Cn1c(=O)n(C/C=C/c2ccccc2)c(=O)c2c1nc1n2CCCN1Cc1ccccc1	21µM	0	0	0	-	0
CCC(C)n1c(SCc2ccc(C(C)(C)C)cc2)nc2ccsc2c1=O (stereo not given)	-	0	-	-	-	-
COc1ccc(OC)c(NC(=O)c2cc3c(=O)n4ccccc4nc3n2C)c1	0	0	0	0	0	0
C=CCN(C(=O)c1oc2c(Cl)cc(C)cc2c1C)C1CCS(=O)(=O)C1 (stereo not given)	?	11µM	3.5µM	3.5µM	-	?
CSc1ncc(CN2CCC(C(=O)Nc3cccc(-c4cscn4)c3)CC2)cn1	23µM	0	0	0	-	0
Cc1nc(SCc2nc3ccccc3[nH]2)c2oc3cc([N+](=O)[O-])ccc3c2n1	23µM	-	-	-	-	0
O=Cc1sc(Nc2ccccc2)nc1Cl	0	?	0	0	0	0
Cc1nn(CC(=O)NCCc2ccccc2Cl)c(=O)c2nn(-c3ccccc3)c(C)c12	-	0	-	-	-	-
C=CCN(C(=O)Cc1cccs1)c1nc(-c2ccc(S(C)(=O)=O)cc2)cs1	?	17µM	?	?	-	0
O=C(Nc1cc(Cl)ccc1Cl)c1cc2nc(-c3ccc4c(c3)OCO4)cc(C(F)(F)F)n2n1	-	0	-	-	0	-
CCOC(=O)Nc1sc2c(c1C#N)CCC(C)C2 (stereo not given)	?	10.7µM	3.16µM	2.82µM	0	?
CCOc1ccccc1C1Nc2ccccc2-c2nnc(SCc3ccccc3)nc2O1 (stereo not given)	-	?	-	-	0	-
O=C(Nc1ccccc1-c1nc2ccccc2s1)c1ccco1	?	0	0	0	0	0
Cc1cc(C)n(CC(=O)O)c(=O)c1[N+](=O)[O-]	0	0	0	0	0	0
COc1cccc(NC(=O)Nc2cc(-c3cn4cccnc4n3)ccc2C)c1	-	0	-	-	0	-
Cc1nnc(C)n1/N=C/c1c(O)ccc2ccccc12	0	0	0[1.84 µM]	0	-	0
O=C(/C=C/c1ccccc1[N+](=O)[O-])Nc1cccnc1	?	15.1µM	2.82µM	?	14.1µM	0
O=C(CCCOc1ccc(Cl)cc1Cl)n1nnc2ccccc21	0	?	0	0	0	0
CCOC(=O)[C@@H]1[C@H]2COc3ccccc3[C@H]2N2C(=O)N(c3cccc(Cl)c3)C(=O)[C@]12C	0	-	-	-	-	0
COc1cc(/C=N/Nc2nc(-c3ccc(S(=O)(=O)N(C)C)cc3)cs2)ccc1O	12µM	3.4µM	0	0	-	0
COc1cc(/C=N/N2CCOCC2)ccc1OCc1ccc(Cl)cc1	?	11µM	0	0	11µM	?
O=C1NC(=O)/C(=C/c2ccc(-c3cccc([N+](=O)[O-])c3)o2)S1	0	?	0	0	-	0
SMILES	ELG1 DNA repair	FLuc counter	Rab9 prom act	NPC1 prom act	SMN2 splice up	ELG1 genotoxic
O=[N+]([O-])c1cc(CN2CCOCC2)c2cccnc2c1O	0	0	0	0	0	0
Cc1cccc2[nH]c(-c3ccc(NC(=O)c4ccco4)cc3)nc12	?	4.8µM	1µM	2.2µM	14µM	?
O=C(NC(=S)Nc1ncc(Br)cc1Br)c1cncc(Br)c1	-	?	-	-	0	-
CS(=O)(=O)c1ccc2nc(NC(=O)c3ccc(NS(=O)(=O)c4cccc([N+](=O)[O-])c4)cc3)sc2c1	0	11µM	0	0	-	0
CC1=C(C(=O)Nc2ccccc2)C(CC(C)C)n2nc(SCc3ccccc3C)nc2N1 (stereo not given)	-	0	-	-	0	-
COc1ccc(CNC(=O)c2coc(=O)c3ccccc23)cc1	0	0	0	0	0	0
CC(=O)c1ccc(NC(=O)Nc2cccc(Cl)c2)cc1	?	16.9µM	1.26µM	1.41µM	11.2µM	?
O=C(Nc1ccc(Cl)c(S(=O)(=O)N2CCOCC2)c1)c1ccc2c(c1)OCO2	6.5µM	-	-	-	-	0
COc1cccc(CNC(=O)CN(c2ccc(C(C)C)cc2)S(=O)(=O)c2c(C)n[nH]c2C)c1	-	0	-	-	0	-
O=C1N=C(N2CCOCC2)S/C1=C\c1ccc(-c2ccccc2Cl)o1	?	0	0	0	0	0
O=S(=O)(Nc1cccc(S(=O)(=O)N2CCCCC2)c1)c1ccc(Cl)s1	0	-	-	-	-	0
C/C(=N\NC(=O)c1cccc(C)c1)c1ccc(N2CCOCC2)cc1	?	0	0	0	0	0
Fc1ccc(CNc2nc(-c3ccc(Cl)cc3)cc(C(F)(F)F)n2)cc1	-	0	-	-	0	-
CSc1ccc(/C=N/NC(=O)c2cccs2)cc1	?	1.69µM	1.78µM	2.24µM	-	?
CCN(CC)C(=O)C12CC3CC(CC(Br)(C3)C1)C2	0	0	0	0	-	0
CC1CCCCN1CCNC(=O)c1ccc(Cn2c(SCc3ccccc3)nc3cccnc32)cc1 (stereo not given)	-	13µM	-	-	0	-
Cc1cc(CNC(=O)c2cccc(OC3CCN(S(=O)(=O)N(C)C)CC3)c2)on1	?	15.1µM	?	3.55µM	-	0
CCCCCCCCCCCCCCCC(=O)C1=C(O)C(CO)OC1=O (stereo not given)	-	-	-	-	0	-
CCN(CC)CCNC(=O)c1ccc2nc(CCc3ccccc3)oc2c1	-	0	-	-	-	-
O=C(COC(=O)COc1ccccc1)NC12CC3CC(CC(C3)C1)C2	0	0	0	0	-	0
CCOc1nc2c(c(=O)n(C)c(=O)n2C)n1Cc1ccccc1Cl	8.2µM	0	0	0	0	0
CCN(CC(=O)Nc1cccc(C#N)c1)CC(=O)Nc1cccc(OC)c1	0	0	0	0	0	0
COc1ccccc1C(=O)Nc1ccc(NC(=O)C2CCCCC2)nc1	0	?	0	0	-	0
